“And” between values parts separate entries of the source, which are not always exact repeats. Identical values can stand only once. About 83,000 compounds went through this panel and 20% of them were active in at least one assay; those are over-represented in the sample as a whole.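 Results are percent growth after 48 hours of single-concentration exposure. 100 means growth as in untreated cells, lower positive values show inhibition; negative values down to -100 show cell death.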 The source made the active and inactive calls. Rule for the calls: active = growth percent below 10; inactive = the rest.
Columns and labels:
Experiment in all cases: NCI-60 one-dose screen, 48 h (100 = growth as untreated, 0 = no growth, -100 = all killed)
[1] = tested on: NCI-H23 lung
[2] = tested on: NCI-H226 lung
[3] = tested on: NCI-H322M lung
[4] = tested on: HOP-62 NSCLC
[5] = tested on: NCI-H460 lung
[6] = tested on: HOP-92 NSCLC
[7] = tested on: NCI-H522 lung
[8] = tested on: A549/ATCC NSCLC
[9] = tested on: 786-0 renal
[10] = tested on: COLO 205 colon
[11] = tested on: DU-145 prostate
[12] = tested on: K-562 leukemia
[13] = tested on: MALME-3M melanoma
[14] = tested on: MDA-MB-231 breast
[15] = tested on: RXF 393 renal
[16] = tested on: SF-268 CNS
[17] = tested on: SF-295 CNS
[18] = tested on: SF-539 CNS
[19] = tested on: UACC-257 melanoma
[20] = tested on: M14 melanoma

Measured: growth

CN(C)CCCNC1=C(Cl)C(=O)c2ccccc2C1=O
122% (inactive) and 2.27% (active): [15]; 10 µM unless noted
28.4% (inactive) and -96.6% (active): [19]; 10 µM unless noted
inactive: [2]; 10 µM unless noted 102% and 97.7% | [3]; 10 µM unless noted 92.4% and 98.7% | [4]; 10 µM unless noted 78.8% and 85.1% | [5]; 10 µM unless noted 78.9% and 83.8% | [6]; 10 µM unless noted 108% and 107% | [8]; 10 µM unless noted 94.3% and 85.1% | [9]; 10 µM unless noted 99.5% and 79.4% | [11]; 10 µM unless noted 75.2% and 31.7% | [14]; 10 µM unless noted 69.6% and 41.9% | [16]; 10 µM unless noted 102% and 75% | [17]; 10 µM unless noted 87% and 72.2% | [18]; 10 µM unless noted 102% and 101%
active: [1]; 10 µM unless noted -41.4% and -79.2% | [10]; 10 µM unless noted -73.7% and -85.8% | [12]; 10 µM unless noted -46.7% and -23.9% | [13]; 10 µM unless noted -82.7% and -88.9% | [20]; 10 µM unless noted -87% and -99.1%
80.4% (inactive) and -30.3% (active): [7]; 10 µM unless noted

CC(C)Cc1ccc(C(C)C(=O)NCc2ccc(Cn3c(=O)sn(CCCCl)c3=O)cc2)cc1 (stereo not given)
94% (inactive) and -58.1% (active): [20]; 10 µM unless noted
94.4% (inactive) and -21.2% (active): [19]; 10 µM unless noted
84.8% (inactive) and -40.3% (active): [16]; 10 µM unless noted
66.8% (inactive) and -65% (active): [10]; 10 µM unless noted
inactive: [2]; 10 µM unless noted 106% and 32.6% | [3]; 10 µM unless noted 101% and 73.9% | [5]; 10 µM unless noted 105% and 40.2% | [17]; 10 µM unless noted 97.9% and 53.7%
110% (inactive) and -74.2% (active): [13]; 10 µM unless noted
101% (inactive) and -20.1% (active): [8]; 10 µM unless noted
85.5% (inactive) and -52.3% (active): [7]; 10 µM unless noted
96.7% (inactive) and -59.1% (active): [1]; 10 µM unless noted
105% (inactive) and -77.6% (active): [6]; 10 µM unless noted
101% (inactive) and -71.6% (active): [9]; 10 µM unless noted
105% (inactive) and -38.5% (active): [4]; 10 µM unless noted
104% (inactive) and -90.3% (active): [18]; 10 µM unless noted
95% (inactive) and -78% (active): [11]; 10 µM unless noted
104% (inactive) and -77.2% (active): [14]; 10 µM unless noted
active: [12]; 10 µM unless noted 2.16% | [15]; 10 µM unless noted -94.2%

COc1ccccc1C(C)=O
inactive: [1]; 10 µM unless noted 94% and 109% | [2]; 10 µM unless noted 95.2% and 107% | [3]; 10 µM unless noted 97.5% and 103% | [4]; 10 µM unless noted 107% and 102% | [5]; 10 µM unless noted 99.8% and 109% | [6]; 10 µM unless noted 70.5% | [7]; 10 µM unless noted 113% | [8]; 10 µM unless noted 107% and 96.9% | [9]; 10 µM unless noted 110% and 96.6% | [10]; 10 µM unless noted 105% | [11]; 10 µM unless noted 107% and 113% | [12]; 10 µM unless noted 84.9% and 106% | [13]; 10 µM unless noted 114% and 107% | [14]; 10 µM unless noted 104% and 117% | [15]; 10 µM unless noted 99.3% and 121% | [16]; 10 µM unless noted 92.7% and 107% | [17]; 10 µM unless noted 106% | [18]; 10 µM unless noted 105% and 107% | [19]; 10 µM unless noted 107% and 110% | [20]; 10 µM unless noted 105% and 95.7%

CC1(C)OB(c2ccc(Cn3cc(F)c(=O)[nH]c3=O)cc2)OC1(C)C
inactive: [1]; 10 µM 94.9% | [1]; 50 µM 68.3% | [2]; 10 µM 96.9% | [2]; 50 µM 64% | [3]; 10 µM 102% | [3]; 50 µM 86.4% | [4]; 10 µM 104% | [4]; 50 µM 63.9% | [5]; 10 µM 106% | [5]; 50 µM 34.2% | [6]; 10 µM 98.3% | [6]; 50 µM 33.2% | [7]; 10 µM 91% | [7]; 50 µM 10.3% | [8]; 10 µM 98.9% | [8]; 50 µM 75.8% | [9]; 10 µM 105% | [9]; 50 µM 81.4% | [10]; 10 µM 120% | [10]; 50 µM 36.4% | [11]; 10 µM 113% | [11]; 50 µM 84% | [12]; 10 µM 110% | [12]; 50 µM 29.7% | [13]; 10 µM 97.2% | [13]; 50 µM 44.7% | [14]; 10 µM 124% | [14]; 50 µM 86.1% | [15]; 10 µM 99.7% | [15]; 50 µM 59.9% | [16]; 10 µM 94.7% | [16]; 50 µM 68.7% | [17]; 10 µM 102% | [17]; 50 µM 85.5% | [18]; 10 µM 101% | [18]; 50 µM 61.4% | [19]; 10 µM 103% | [19]; 50 µM 67.3% | [20]; 10 µM 103% | [20]; 50 µM 44.9%

Reference: PubChem BioAssay (NCI)
